# A structure can be active in one record and inactive in another. Active and inactive are the calls of the source. How the source made its calls: active means hit-call score of the fitted dose curve at least 0.9, where 1 is the maximum; inactive means score below 0.9.
# Assays:
# [1] = APR_HepG2_P-H2AX_72hr: Apredica 72-hour HepG2 Assay for H2AX Phosphorylation (AID 2282916); details: imaging, actives raise or lower the signal;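 further: phospho-histone H2A.x immunostain intensity per cell marking DNA damage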
# How it was run: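 HepG2; cpd 0.39–200 uM ×10 conc, duplicates; 0.5% DMSO; 72 hr. Fix 3.7% formaldehyde 30 min RT, 0.5% Triton X-100 10 min. Anti-phospho-H2A.x 1:200 + Hoechst 2 ug/mL, 60 min RT; ArrayScan imaging.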
# [2] = APR_HepG2_MitoMembPot_72hr: Apredica 72-hour HepG2 Assay for Mitochondrial Membrane Potential (AID 2282917); details: imaging, actives raise or lower the signal
# How it was run: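 Membrane potential read by MitoTracker Red CMXRos (250 nM, 30 min, pre-fixation) fluorescence imaging of HepG2 after 72 hr exposure. Ten concentrations, 0.39–200 uM, duplicate wells, 0.5% DMSO; fitted in both directions against DMSO baseline.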
# [3] = APR_HepG2_MitoticArrest_72hr: Apredica 72-hour HepG2 Assay for Mitotic Arrest (AID 2282918); details: high-content imaging, actives raise or lower the signal
# How it was run: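 HepG2, 72 hr exposure, 0.39–200 uM in duplicate, 0.5% v/v DMSO final. Formaldehyde-fixed, Triton-permeabilized, anti-phospho-histone H3/FITC plus Hoechst. ArrayScan imaging at 20x; curves fit bidirectionally against DMSO baseline.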
# [4] = APR_HepG2_MicrotubuleCSK_72hr: Apredica 72-hour HepG2 Assay for Microtubule CSK Stabilty (AID 2282919); details: HepG2 microtubule cytoskeleton, high-content imaging, actives raise or lower the signal
# How it was run: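 Read-out is tubulin fluorescence intensity from high-content imaging of HepG2 cells, with nuclei identified by Hoechst 33342. Treatment lasts 72 h at 0.39–200 uM, and curves are fitted bidirectionally against the DMSO negative control.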
# [5] = APR_HepG2_StressKinase_72hr: Apredica 72-hour HepG2 Assay for Stress Kinase (AID 2282921); details: HepG2 stress kinase (phospho-c-Jun) imaging, actives raise or lower the signal
# How it was run: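 Dose 0.39–200 uM (10 pts, duplicate), 0.5% DMSO; 72 h; fix 3.7% formaldehyde 30 min RT; Triton permeabilize; anti-phospho-c-Jun/Cy3 + Hoechst 60 min RT; image 20x; fit gain/loss vs DMSO.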
# [6] = APR_HepG2_StressKinase_24hr: Apredica 24-hour HepG2 Assay for Stress Kinase (AID 2282922); details: HepG2 stress kinase (phospho-c-Jun) imaging, actives raise or lower the signal
# How it was run: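 HepG2, 24 hr dosing, 0.39–200 uM in duplicate, 0.5% DMSO; formaldehyde fix (3.7%), 0.5% Triton X-100; anti-phospho-c-Jun + Cy3 secondary, Hoechst counterstain; ArrayScan imaging; bidirectional curve fit vs DMSO baseline.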
# [7] = APR_HepG2_p53Act_72hr: Apredica 72-hour HepG2 Assay for p53 Activation (AID 2282923); details: high-content imaging, actives raise or lower the signal;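 further: average cellular p53 protein immunofluorescence intensity in HepG2 cells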
# How it was run: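 10-pt conc. 0.39–200 uM, duplicate, 0.5% DMSO; 72 hr exposure; 3.7% formaldehyde fix, 0.5% Triton perm; sheep anti-p53/Cy5 + Hoechst; ArrayScan 20x, 6 images/well; gain/loss fit vs DMSO.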
# [8] = APR_HepG2_MitoMass_72hr: Apredica 72-hour HepG2 Assay for Mitochondrial Mass (AID 2282924); details: high-content imaging, actives raise or lower the signal;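 further: MitoTracker Red CMXRos stain intensity per cell imaged as mitochondrial mass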
# How it was run: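 HepG2, 72 hr cmpd, 10 conc 0.39–200 uM in dup, DMSO 0.5% v/v. MitoTracker Red CMXRos 250 nM 30 min pre-fix; formaldehyde 3.7% fix 30 min RT. HCS imaging, gain/loss fit vs DMSO.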
# [9] = APR_HepG2_NuclearSize_72hr: Apredica 72-hour HepG2 Assay for Nuclear Size (AID 2282925); details: high-content imaging, actives raise or lower the signal
# How it was run: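 HepG2; cpd 0.39–200 uM, 10 conc, duplicate; 72 h; DMSO 0.5% v/v; fix 3.7% formaldehyde 30 min RT; Triton permeabilization; Hoechst 2 ug/mL; HCS imaging 20x; nuclear diameter; gain/loss fit vs DMSO.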
# [10] = ATG_CRE_CIS: Attagene CIS-FACTORIAL HepG2 Assay for human cAMP Responsive Element (CRE) binding protein 3 (AID 2282926); details: HepG2 CRE cis-reporter, Attagene multiplexed mRNA; actives raise or lower the signal
# How it was run: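 Endogenous CRE-binding activity in HepG2 is reported through a cis-regulated transfected reporter. Following a day of exposure, mRNA levels are determined by reverse transcription PCR and fluorescent fragment analysis; fits run in both directions versus DMSO.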
# [11] = biological target: CCAAT/enhancer-binding protein beta (Homo sapiens) (UniProt P17676); assay: ATG_C_EBP_CIS: Attagene CIS-FACTORIAL HepG2 Assay for human CCAAT/Enhancer Binding Protein (C/EBP) beta (AID 2282927); details: HepG2 Attagene cis-factorial transcription factor reporter; actives raise or lower the signal
# How it was run: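 Endogenous C/EBPb-driven reporter transcripts measured in transfected human HepG2 cells at 24 h via RT-PCR and capillary electrophoresis of labelled fragments. Activity fitted in both directions relative to DMSO baseline.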
# [12] = ATG_CMV_CIS: Attagene CIS-FACTORIAL HepG2 Assay for human CMV (Internal Marker) (AID 2282928); details: HepG2 CMV promoter reporter, transcription factor profiling; actives raise or lower the signal;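 further: endpoint acts as a background internal control marker rather than a target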
# How it was run: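 After transient transfection of HepG2 with reporter transcription units driven by cis-regulatory promoters, cells receive test chemical for 24 h. Labeled reporter amplicons, digested with HpaI, are sized and quantified by capillary electrophoresis against DMSO.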
# [13] = ATG_DR4_LXR_CIS: Attagene CIS-FACTORIAL HepG2 Assay for human Liver X Receptor (LXR), DR4 submotif (AID 2282929); details: HepG2 Attagene DR4 cis-reporter, mRNA transcription; actives raise or lower the signal
# How it was run: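 Transiently transfected HepG2 liver cells; cis-regulated reporters; 24 h dosing. RT-PCR plus CE read-out of reporter mRNA. DMSO baseline, bidirectional curve fitting.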
# [14] = biological target: Aryl hydrocarbon receptor (Homo sapiens) (UniProt P35869); assay: ATG_Ahr_CIS: Attagene CIS-FACTORIAL HepG2 Assay for human Aryl Hydrocarbon Receptor (Ahr) (AID 2282930); details: HepG2 AhR cis-factorial reporter transcription; actives raise or lower the signal
# How it was run: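 Reporter mRNA levels, quantified by RT-PCR and fluorescent capillary electrophoresis, reflect endogenous AhR transcriptional activity in HepG2 cells carrying transfected cis-promoter reporter constructs. Readout at 24 h post-dose; gain or loss fitted against DMSO baseline.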
# [15] = ATG_AP_1_CIS: Attagene CIS-FACTORIAL HepG2 Assay for human Activator Protein 1 (AP-1) (AID 2282931); details: HepG2 Attagene cis-factorial AP-1 reporter mRNA; actives raise or lower the signal
# How it was run: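 We transfected HepG2 cells transiently with a set of cis-regulated reporter transcription units, dosed them for 24 h, and quantified reporter mRNA via RT-PCR and capillary electrophoresis, scoring gain or loss of signal relative to DMSO.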
# [16] = ATG_AP_2_CIS: Attagene CIS-FACTORIAL HepG2 Assay for human Activator Protein 2 (AP-2) (AID 2282932); details: HepG2 AP-2 cis-reporter, Attagene transcription factor profiling; actives raise or lower the signal
# How it was run: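 HepG2, transient MRTU transfection, cis-regulated reporters; 24 h compound exposure; RNA isolated, RT-PCR, 6-FAM labelling, HpaI digest, CE fluorescence. DMSO = negative control/baseline, bidirectional fit.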
# [17] = ATG_BRE_CIS: Attagene CIS-FACTORIAL HepG2 Assay for human Bone Morphogenetic Protein (BMP) Response Element (BRE) (AID 2282933); details: HepG2 BMP response element reporter, Attagene transcription factor profiling; actives raise or lower the signal
# How it was run: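 Endogenous transcription factor activity at a BMP response element was monitored in transfected HepG2 cells 24 h after dosing. Fluorescent RT-PCR products were resolved by capillary electrophoresis, and activity was fitted in both directions versus DMSO.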
# [18] = biological target: Retinoic acid receptor alpha (Homo sapiens) (UniProt P10276); assay: ATG_DR5_RAR_CIS: Attagene CIS-FACTORIAL HepG2 Assay for human Retinoic Acid Receptor Alpha (RARE), DR5 submotif (AID 2282934); details: HepG2 Attagene cis-factorial RARE DR5 reporter, mRNA; actives raise or lower the signal
# How it was run: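 Reporter transcripts from a DR5-regulated unit, measured via RT-PCR plus capillary electrophoresis, reflect endogenous RAR activity in transiently transfected human HepG2 liver cells. Exposure lasted 24 h; gain or loss of signal scored against DMSO.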
# [19] = biological target: Transcription factor E2F1 (Homo sapiens) (UniProt Q01094); assay: ATG_E2F_CIS: Attagene CIS-FACTORIAL HepG2 Assay for human E2F Transcription Factor 1 (AID 2282935); details: HepG2 Attagene cis-reporter, E2F reporter RNA transcripts; actives raise or lower the signal
# How it was run: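 Cis-element reporter mRNA induction in transiently transfected HepG2, 24 h exposure. Activity fitted in both directions relative to DMSO negative control.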
# [20] = APR_HepG2_P-H2AX_24hr: Apredica 24-hour HepG2 Assay for H2AX Phosphorylation (AID 2282920); details: high-content imaging, actives raise or lower the signal
# How it was run: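 HCS fluorescence imaging of phospho-H2A.x immunostain (with Hoechst 33342 nuclear counterstain) in HepG2 after 24 hr compound exposure; 10 concentrations, 0.39–200 uM, duplicate wells, 0.5% v/v DMSO. Gain or loss of signal fitted relative to DMSO baseline.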
# Chain of Transcription factor E2F1 (Homo sapiens) (Q01094 whole entry, looked up): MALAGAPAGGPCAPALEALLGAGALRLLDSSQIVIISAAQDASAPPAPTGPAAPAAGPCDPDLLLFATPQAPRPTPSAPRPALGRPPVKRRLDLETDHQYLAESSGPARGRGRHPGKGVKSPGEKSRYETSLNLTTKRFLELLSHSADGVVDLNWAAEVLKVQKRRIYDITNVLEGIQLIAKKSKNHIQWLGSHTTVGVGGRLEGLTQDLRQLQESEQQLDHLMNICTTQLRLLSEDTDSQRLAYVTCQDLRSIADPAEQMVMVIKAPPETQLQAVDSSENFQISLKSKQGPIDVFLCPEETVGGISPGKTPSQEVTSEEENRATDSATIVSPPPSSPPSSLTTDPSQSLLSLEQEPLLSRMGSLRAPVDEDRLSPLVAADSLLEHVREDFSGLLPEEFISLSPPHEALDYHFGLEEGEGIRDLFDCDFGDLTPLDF
# Chain of Retinoic acid receptor alpha (Homo sapiens) (P10276 whole entry, looked up): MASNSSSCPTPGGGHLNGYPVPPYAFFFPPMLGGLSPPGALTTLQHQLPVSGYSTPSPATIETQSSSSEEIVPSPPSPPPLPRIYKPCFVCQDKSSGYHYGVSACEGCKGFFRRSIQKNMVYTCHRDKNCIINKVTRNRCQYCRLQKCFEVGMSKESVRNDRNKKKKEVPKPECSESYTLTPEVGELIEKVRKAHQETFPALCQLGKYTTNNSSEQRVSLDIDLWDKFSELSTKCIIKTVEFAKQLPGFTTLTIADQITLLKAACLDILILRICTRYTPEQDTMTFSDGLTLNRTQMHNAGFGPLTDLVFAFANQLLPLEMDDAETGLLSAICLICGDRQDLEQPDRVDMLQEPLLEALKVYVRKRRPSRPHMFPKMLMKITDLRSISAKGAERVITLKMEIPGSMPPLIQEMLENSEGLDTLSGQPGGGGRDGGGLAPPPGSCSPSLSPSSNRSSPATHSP
# Chain of Aryl hydrocarbon receptor (Homo sapiens) (P35869 whole entry, looked up): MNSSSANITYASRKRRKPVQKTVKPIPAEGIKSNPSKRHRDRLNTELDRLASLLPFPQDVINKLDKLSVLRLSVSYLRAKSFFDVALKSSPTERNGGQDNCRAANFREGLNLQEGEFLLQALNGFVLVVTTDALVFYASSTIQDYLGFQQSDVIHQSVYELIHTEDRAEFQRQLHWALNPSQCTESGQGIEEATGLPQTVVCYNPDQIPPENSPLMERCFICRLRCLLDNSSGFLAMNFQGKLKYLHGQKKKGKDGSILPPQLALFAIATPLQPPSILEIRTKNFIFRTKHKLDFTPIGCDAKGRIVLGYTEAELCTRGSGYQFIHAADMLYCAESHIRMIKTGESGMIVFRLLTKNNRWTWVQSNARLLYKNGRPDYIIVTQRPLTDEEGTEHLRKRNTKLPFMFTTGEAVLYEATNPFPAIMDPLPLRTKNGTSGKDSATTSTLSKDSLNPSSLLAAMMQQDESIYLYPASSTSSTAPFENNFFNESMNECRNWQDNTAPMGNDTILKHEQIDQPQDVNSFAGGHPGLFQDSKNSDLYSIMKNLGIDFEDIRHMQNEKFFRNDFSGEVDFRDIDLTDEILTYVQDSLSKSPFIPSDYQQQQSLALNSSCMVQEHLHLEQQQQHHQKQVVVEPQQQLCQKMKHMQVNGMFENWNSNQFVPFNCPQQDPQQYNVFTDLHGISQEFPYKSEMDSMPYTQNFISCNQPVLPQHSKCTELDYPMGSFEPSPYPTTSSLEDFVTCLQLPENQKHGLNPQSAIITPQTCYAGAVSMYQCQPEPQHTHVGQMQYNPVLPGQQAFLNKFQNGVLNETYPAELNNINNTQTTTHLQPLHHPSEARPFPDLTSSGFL
# Chain of CCAAT/enhancer-binding protein beta (Homo sapiens) (P17676 whole entry, looked up, the tested form may be a part): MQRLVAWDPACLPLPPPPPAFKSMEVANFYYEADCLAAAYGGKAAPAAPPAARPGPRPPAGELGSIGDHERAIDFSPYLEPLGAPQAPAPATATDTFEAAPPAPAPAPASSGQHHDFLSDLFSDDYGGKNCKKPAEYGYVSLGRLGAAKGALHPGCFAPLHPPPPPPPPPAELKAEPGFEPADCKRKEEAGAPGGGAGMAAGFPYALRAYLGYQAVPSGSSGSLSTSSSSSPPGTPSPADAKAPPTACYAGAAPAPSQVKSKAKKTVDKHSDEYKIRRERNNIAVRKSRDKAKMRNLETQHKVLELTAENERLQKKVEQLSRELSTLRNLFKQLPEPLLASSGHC
smiles,measurement,setting,value
CCCCCCCCCC[N+](C)(C)[O-],outcome,[1],inactive
same,AC50,[2],169 µM (active)
same,AC50,[3],75 µM (active)
same,outcome,[4],inactive
same,outcome,[5],inactive
same,outcome,[6],inactive
same,outcome,[7],inactive
same,outcome,[8],inactive
same,outcome,[9],inactive
same,outcome,[10],inactive
same,outcome,[11],inactive
same,outcome,[12],inactive
same,outcome,[13],inactive
same,outcome,[14],inactive
same,outcome,[15],inactive
same,outcome,[16],inactive
same,outcome,[17],inactive
CC(C)c1cccc(C(C)C)c1NC(=O)NS(=O)(=O)c1cc(C(C)(C)O)co1,outcome,[1],inactive
same,outcome,[2],inactive
same,outcome,[3],inactive
same,outcome,[4],inactive
same,outcome,[5],inactive
same,outcome,[6],inactive
same,outcome,[7],inactive
same,outcome,[8],inactive
same,outcome,[9],inactive
same,outcome,[10],inactive
same,outcome,[11],inactive
same,outcome,[12],inactive
same,outcome,[13],inactive
same,outcome,[15],inactive
same,outcome,[16],inactive
same,outcome,[17],inactive
same,outcome,[18],inactive
CCC(C)N(C)C(=O)c1cc2ccccc2c(-c2ccccc2Cl)n1 (centres undefined),outcome,[1],inactive
same,AC50,[2],67.7 µM (active)
same,AC50,[3],65.8 µM (active)
same,outcome,[4],inactive
same,outcome,[5],inactive
same,AC50,[6],69.2 µM (active)
same,outcome,[7],inactive
same,AC50,[8],66.4 µM (active)
same,outcome,[10],inactive
same,outcome,[11],inactive
same,AC50,[12],46 µM (active)
same,AC50,[13],31.8 µM (active)
same,outcome,[14],inactive
same,AC50,[15],84.8 µM (active)
same,outcome,[16],inactive
same,AC50,[17],97.4 µM (active)
same,outcome,[19],inactive
CCCCCCC(C=O)=Cc1ccccc1,outcome,[1],inactive
same,outcome,[2],inactive
same,outcome,[3],inactive
same,outcome,[4],inactive
same,outcome,[20],inactive
same,outcome,[5],inactive
same,outcome,[8],inactive
same,outcome,[10],inactive
same,outcome,[11],inactive
same,AC50,[12],74.3 µM (active)
same,outcome,[12],inactive
same,outcome,[13],inactive
same,outcome,[16],inactive
same,AC50,[17],44.9 µM (active)
same,outcome,[17],inactive
same,outcome,[18],inactive
CCCCCCCC(=O)OC,outcome,[1],inactive
same,outcome,[2],inactive
same,outcome,[3],inactive
same,outcome,[4],inactive
same,outcome,[20],inactive
same,outcome,[5],inactive
same,outcome,[7],inactive
same,outcome,[8],inactive
same,outcome,[10],inactive
same,outcome,[11],inactive
same,outcome,[12],inactive
same,outcome,[13],inactive
same,outcome,[14],inactive
same,outcome,[16],inactive
same,outcome,[17],inactive
same,outcome,[19],inactive
O=C1CCCCC1,outcome,[1],inactive
same,outcome,[2],inactive
same,outcome,[3],inactive
same,outcome,[4],inactive
same,outcome,[20],inactive
same,outcome,[5],inactive
same,outcome,[8],inactive
same,outcome,[9],inactive
same,outcome,[10],inactive
same,outcome,[11],inactive
same,outcome,[12],inactive
same,outcome,[13],inactive
same,outcome,[15],inactive
same,outcome,[16],inactive
same,outcome,[17],inactive
same,outcome,[19],inactive
C=CCc1ccc(OC)c(OC)c1,outcome,[1],inactive
same,outcome,[2],inactive
same,outcome,[3],inactive
same,outcome,[4],inactive
same,outcome,[20],inactive
same,outcome,[5],inactive
same,outcome,[7],inactive
same,outcome,[8],inactive
same,outcome,[10],inactive
same,outcome,[11],inactive
same,outcome,[12],inactive
same,outcome,[13],inactive
same,outcome,[15],inactive
same,outcome,[16],inactive
same,outcome,[17],inactive

# Source: PubChem BioAssay (EPA / NIEHS)
